Laboratory results: PubChem BioAssay (NCATS)
Results filed as inconclusive are left out. Calls of active or inactive are those of the source. Calls follow the shape of the dose curve; as a rule, active = well fitted cell-killing curve with a large enough effect; inconclusive = small, poorly fitted or top-dose-only effect, or effect the other way; inactive = flat fitted curve, though single readings scatter.

Key:
Assay in all cases: Primary qHTS to identify gynecologic anti-cancer compounds using libraries of approved drugs and bioactive compounds (AID 1345084); also: nearly all actives have a fitted effect of over 55% in size
[1] = tested on: C33A; details: Gynecologic cancer cell panel viability, ATPlite luminescence, 48 h; series mostly up to 57.5 µM
Procedure, shortened: (§1)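 48 h compound exposure at 37 C, 5% CO2; five-point qHTS. ATPlite luminescence readout of cell ATP.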

[2] = tested on: CAOV3; details: Gynecologic cancer cell panel viability, ATPlite luminescence, 48 h; series mostly up to 57.5 µM
Procedure, shortened: as §1

[3] = tested on: CASKI; details: Gynecologic cancer cell panel viability, ATPlite luminescence, 48 h; series mostly up to 57.5 µM
Procedure, shortened: as §1

[4] = tested on: Es-2; details: Gynecologic cancer cell panel viability, ATPlite luminescence, 48 h; series mostly up to 57.5 µM
Procedure, shortened: as §1

[5] = tested on: HeLa; details: Gynecologic cancer cell panel viability, ATPlite luminescence, 48 h; series mostly up to 57.5 µM
Procedure, shortened: as §1

[6] = tested on: Hek293T; details: Gynecologic cancer cell panel viability, ATPlite luminescence, 48 h, control line for the selectivity index; series mostly up to 57.5 µM
Procedure, shortened: as §1

[7] = tested on: JEG-3; details: Gynecologic cancer cell panel viability, ATPlite luminescence, 48 h; series mostly up to 57.5 µM
Procedure, shortened: as §1

[8] = tested on: OV90; details: Gynecologic cancer cell panel viability, ATPlite luminescence, 48 h; series mostly up to 57.5 µM
Procedure, shortened: as §1

[9] = tested on: PA-1; details: Gynecologic cancer cell panel viability, ATPlite luminescence, 48 h; series mostly up to 57.5 µM
Procedure, shortened: as §1

[10] = tested on: SKOV3; details: Gynecologic cancer cell panel viability, ATPlite luminescence, 48 h; series mostly up to 57.5 µM
Procedure, shortened: as §1

[11] = tested on: Tov-21-G; details: Gynecologic cancer cell panel viability, ATPlite luminescence, 48 h; series mostly up to 57.5 µM
Procedure, shortened: as §1

[12] = tested on: Tov112D; details: Gynecologic cancer cell panel viability, ATPlite luminescence, 48 h; series mostly up to 57.5 µM
Procedure, shortened: as §1
% is scaled to controls: 0 for no effect and ±100 for the full control effect; potency is read from the fitted curve at half-maximal effect.

C/C=C(\C)C(=O)OCC1OC(OC2OC(COC(=O)/C(C)=C/C)C(OC3OC(CO)C(OC(=O)/C(C)=C/C)C(OC(=O)/C(C)=C/C)C3O)C(O)C2O)C(O)C(O)C1OC1OC(CO)C(OC(=O)/C(C)=C/C)C(OC(=O)/C(C)=C/C)C1O (centres undefined)
inactive: activity change, negative = cytotoxicity [1] -2.64% [at 11.6 µM] | activity change, negative = cytotoxicity [2] -7.6% [at 11.6 µM] | activity change, negative = cytotoxicity [3] 2.92% [at 11.6 µM] | activity change, negative = cytotoxicity [4] 9.5% [at 11.6 µM] | activity change, negative = cytotoxicity [5] 29.5% [at 11.6 µM] | activity change, negative = cytotoxicity [6] -1.84% [at 11.6 µM] | activity change, negative = cytotoxicity [7] -2.52% [at 11.6 µM] | activity change, negative = cytotoxicity [8] -3.76% [at 11.6 µM] | activity change, negative = cytotoxicity [9] 0.651% [at 11.6 µM] | activity change, negative = cytotoxicity [10] -11.6% [at 11.6 µM] | activity change, negative = cytotoxicity [11] 9.19% [at 11.6 µM] | activity change, negative = cytotoxicity [12] -1.35% [at 11.6 µM]

CC(=O)OC/C=C(\C)C(CC1C(C)=C(OC(C)=O)C(=O)C2C(C)(C)C(O)CCC12C)OC(C)=O (centres undefined)
inactive: Potency [1] | Potency [2] | Potency [3] | Potency [4] | Potency [5] | Potency [6] | Potency [7] | Potency [8] | Potency [9] | Potency [10] | Potency [11] | Potency [12]

C[C@@H]1O[C@@H](O[C@H]2[C@@H]3C=CO[C@@H](O[C@@H]4O[C@H](CO)[C@@H](O)[C@H](O)[C@H]4O)[C@@H]3[C@@]3(CO)O[C@@H]23)[C@H](OC(=O)/C=C/c2ccc(O)c(O)c2)[C@H](O)[C@H]1O
inactive: Potency [1] | Potency [2] | Potency [3] | Potency [4] | Potency [5] | Potency [6] | Potency [7] | Potency [8] | Potency [9] | Potency [10] | Potency [11] | Potency [12]

CC1(C)CCCC2(C)C1CC(=O)C13CC(CCC12)C(O)(CO)C3 (centres undefined)
inactive: Potency [1] | Potency [2] | Potency [3] | Potency [5] | Potency [6] | Potency [7] | Potency [8] | Potency [9] | Potency [10] | Potency [11] | Potency [12]
active: Potency [4] 4.47 µM

CC1(C)CC[C@]2(C(=O)O)[C@H](O)C[C@]3(C)C(=CCC4[C@@]5(C)CC[C@H](O[C@@H]6O[C@H](CO[C@@H]7OC[C@H](O)[C@H](O)[C@H]7O[C@@H]7OC[C@@H](O)[C@H](O)[C@H]7O)[C@@H](O)[C@H](O)[C@H]6O[C@@H]6O[C@H](CO)[C@@H](O)[C@H](O)[C@H]6O)C(C)(C)C5CC[C@]43C)[C@@H]2C1 (some centres undefined)
inactive: activity change, negative = cytotoxicity [1] -1.17% [at 11.6 µM] | activity change, negative = cytotoxicity [2] -15.5% [at 11.6 µM] | activity change, negative = cytotoxicity [3] 15.8% [at 11.6 µM] | activity change, negative = cytotoxicity [4] -1.47% [at 11.6 µM] | activity change, negative = cytotoxicity [5] 4.13% [at 11.6 µM] | activity change, negative = cytotoxicity [6] 5.35% [at 11.6 µM] | activity change, negative = cytotoxicity [7] 8.72% [at 11.6 µM] | activity change, negative = cytotoxicity [8] 15.1% [at 11.6 µM] | activity change, negative = cytotoxicity [9] -2.35% [at 11.6 µM] | activity change, negative = cytotoxicity [10] 21.8% [at 11.6 µM] | activity change, negative = cytotoxicity [11] -13.8% [at 11.6 µM] | activity change, negative = cytotoxicity [12] 1.64% [at 11.6 µM]

CC1=CC(=O)CC(C)(C)C1CCC(C)O[C@@H]1O[C@H](CO[C@@H]2OC[C@@H](O)[C@H](O)[C@H]2O)[C@@H](O)[C@H](O)[C@H]1O (some centres undefined)
inactive: Potency [1] | Potency [2] | Potency [3] | Potency [4] | Potency [5] | Potency [6] | Potency [7] | Potency [8] | Potency [9] | Potency [10] | Potency [11] | Potency [12]

CC1=CC(=O)CC(C)(CO)C1(O)/C=C/C(C)O[C@@H]1O[C@H](CO)[C@@H](O)[C@H](O)[C@H]1O (some centres undefined)
inactive: Potency [1] | Potency [2] | Potency [3] | Potency [4] | Potency [5] | Potency [6] | Potency [7] | Potency [8] | Potency [9] | Potency [10] | Potency [11] | Potency [12]
